mHTT-CaM PPI inh: inhibitors of human mutant huntingtin-calmodulin interaction. P42858. AlphaScreen His-mHTT/GST-CaM binding, luminescence. inhibition, % at 15 µM. 190,000 tested, 3.6% active
Target sequence (P42858 whole entry, looked up, change not shown): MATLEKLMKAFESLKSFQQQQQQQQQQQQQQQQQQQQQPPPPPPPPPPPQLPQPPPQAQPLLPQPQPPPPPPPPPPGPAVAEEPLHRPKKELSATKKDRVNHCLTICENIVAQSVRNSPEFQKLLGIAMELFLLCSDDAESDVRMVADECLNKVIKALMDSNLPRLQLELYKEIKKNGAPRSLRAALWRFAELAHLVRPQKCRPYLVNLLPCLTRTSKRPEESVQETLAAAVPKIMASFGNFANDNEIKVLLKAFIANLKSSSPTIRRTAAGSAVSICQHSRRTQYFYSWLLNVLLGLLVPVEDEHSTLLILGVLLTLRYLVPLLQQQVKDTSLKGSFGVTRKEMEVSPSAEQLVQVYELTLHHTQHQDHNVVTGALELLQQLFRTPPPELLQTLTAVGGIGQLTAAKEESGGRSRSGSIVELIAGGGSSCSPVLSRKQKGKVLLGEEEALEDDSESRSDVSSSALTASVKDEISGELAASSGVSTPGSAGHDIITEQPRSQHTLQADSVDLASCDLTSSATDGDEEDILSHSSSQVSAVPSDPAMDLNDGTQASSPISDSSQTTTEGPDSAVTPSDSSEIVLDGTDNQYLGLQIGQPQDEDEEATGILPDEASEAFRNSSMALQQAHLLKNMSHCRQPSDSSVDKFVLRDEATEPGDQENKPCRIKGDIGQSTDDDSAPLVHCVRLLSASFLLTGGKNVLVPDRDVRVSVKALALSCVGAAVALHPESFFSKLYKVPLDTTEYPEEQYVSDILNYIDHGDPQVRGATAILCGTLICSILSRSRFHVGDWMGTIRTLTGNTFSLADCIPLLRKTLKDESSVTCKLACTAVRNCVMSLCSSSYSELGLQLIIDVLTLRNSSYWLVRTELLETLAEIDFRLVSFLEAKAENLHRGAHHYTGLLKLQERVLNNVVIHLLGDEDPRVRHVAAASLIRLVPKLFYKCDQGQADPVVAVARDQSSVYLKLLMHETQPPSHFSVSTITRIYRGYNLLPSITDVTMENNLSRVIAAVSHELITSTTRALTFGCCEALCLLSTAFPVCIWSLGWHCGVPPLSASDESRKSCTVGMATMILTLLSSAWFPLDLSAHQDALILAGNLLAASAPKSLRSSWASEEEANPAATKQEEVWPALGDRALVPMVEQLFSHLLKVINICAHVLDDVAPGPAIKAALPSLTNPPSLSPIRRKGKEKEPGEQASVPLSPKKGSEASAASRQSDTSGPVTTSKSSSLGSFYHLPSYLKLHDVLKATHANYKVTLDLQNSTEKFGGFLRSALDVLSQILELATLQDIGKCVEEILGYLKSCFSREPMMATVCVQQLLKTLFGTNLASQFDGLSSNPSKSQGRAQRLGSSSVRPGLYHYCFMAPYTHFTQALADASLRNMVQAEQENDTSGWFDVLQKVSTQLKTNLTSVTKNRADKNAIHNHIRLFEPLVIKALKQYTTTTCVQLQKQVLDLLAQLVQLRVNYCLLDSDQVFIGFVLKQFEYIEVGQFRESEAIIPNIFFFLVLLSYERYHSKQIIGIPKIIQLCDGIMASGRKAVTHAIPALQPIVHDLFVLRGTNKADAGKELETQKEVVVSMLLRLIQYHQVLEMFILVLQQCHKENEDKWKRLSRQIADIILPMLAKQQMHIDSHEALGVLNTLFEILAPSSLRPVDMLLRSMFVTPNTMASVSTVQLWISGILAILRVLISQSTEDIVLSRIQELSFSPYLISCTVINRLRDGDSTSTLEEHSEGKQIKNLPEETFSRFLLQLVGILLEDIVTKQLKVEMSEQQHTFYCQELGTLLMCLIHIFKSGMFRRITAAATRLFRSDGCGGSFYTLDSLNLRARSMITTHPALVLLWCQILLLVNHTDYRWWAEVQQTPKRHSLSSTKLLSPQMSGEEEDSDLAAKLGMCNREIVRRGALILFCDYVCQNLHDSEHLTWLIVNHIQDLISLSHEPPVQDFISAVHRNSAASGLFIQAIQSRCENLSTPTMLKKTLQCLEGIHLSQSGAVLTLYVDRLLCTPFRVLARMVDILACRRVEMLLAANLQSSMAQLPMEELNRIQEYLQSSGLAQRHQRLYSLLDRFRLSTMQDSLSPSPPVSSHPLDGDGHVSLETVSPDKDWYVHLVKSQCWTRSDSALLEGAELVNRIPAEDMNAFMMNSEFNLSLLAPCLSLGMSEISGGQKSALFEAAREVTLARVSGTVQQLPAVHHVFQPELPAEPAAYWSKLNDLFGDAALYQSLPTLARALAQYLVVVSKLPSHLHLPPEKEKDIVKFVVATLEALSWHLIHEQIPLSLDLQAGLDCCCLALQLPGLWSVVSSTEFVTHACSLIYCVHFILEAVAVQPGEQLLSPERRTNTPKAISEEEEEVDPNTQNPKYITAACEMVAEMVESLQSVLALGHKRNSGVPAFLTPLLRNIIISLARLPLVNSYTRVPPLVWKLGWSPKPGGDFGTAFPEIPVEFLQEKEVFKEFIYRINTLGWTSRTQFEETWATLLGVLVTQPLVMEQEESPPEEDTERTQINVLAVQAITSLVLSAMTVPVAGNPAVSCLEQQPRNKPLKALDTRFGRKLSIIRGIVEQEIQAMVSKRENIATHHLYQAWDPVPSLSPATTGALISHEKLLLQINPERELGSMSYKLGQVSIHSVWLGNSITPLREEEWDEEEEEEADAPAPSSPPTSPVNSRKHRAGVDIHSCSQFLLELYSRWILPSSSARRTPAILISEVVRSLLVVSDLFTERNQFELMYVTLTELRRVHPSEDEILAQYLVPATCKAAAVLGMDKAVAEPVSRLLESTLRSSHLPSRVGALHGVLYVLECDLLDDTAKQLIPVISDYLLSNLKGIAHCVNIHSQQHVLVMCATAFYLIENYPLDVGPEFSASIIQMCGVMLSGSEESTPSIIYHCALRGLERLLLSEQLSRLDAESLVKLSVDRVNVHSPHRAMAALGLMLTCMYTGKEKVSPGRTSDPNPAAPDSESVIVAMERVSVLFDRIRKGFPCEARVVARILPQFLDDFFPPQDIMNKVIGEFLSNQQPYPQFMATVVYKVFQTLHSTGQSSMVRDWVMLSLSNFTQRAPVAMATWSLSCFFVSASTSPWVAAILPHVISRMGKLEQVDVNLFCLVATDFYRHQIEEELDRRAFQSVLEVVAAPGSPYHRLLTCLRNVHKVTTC
Pf apPOL inh: Pf-apPOL DNA polymerase inhibition; Recombinant Pf-apPOL, molecular beacon fluorescence, 1.5 h; inhibition, % at 10 µM; 210,000 tested, 0.25% active; AID 1794808
Each line names hits and unclear results; the compound was inactive in the other large screens; ! = not confirmed by another sample. Only a selection was taken, and hits are over-represented in it overall. Cut-off read from the data, not from the text of the source: active = inhibition above about 50%; inactive = the rest.

CCc1ccc(C(=O)/C=C/Nc2ccc(C)cc2O)cc1	none
CC(C)C[C@@H]1COc2cc(NC3CC3)ccc2S(=O)(=O)N1	none
Cc1ccc2[nH]cc(CCN3CC(C(=O)Nc4nncs4)CC3=O)c2c1 (configuration not stated)	none
O=[N+]([O-])c1ccc(-c2csc(Nc3ccc4c(c3)OCO4)n2)cc1	mHTT-CaM PPI inh 55
c1ccc(Cn2cnnc2C2CCCN(Cc3ccncc3)C2)cc1 (configuration not stated)	none
O=C(COc1ccc(F)cc1)N1CCN(C(=O)COc2ccc(F)cc2)CC1	none
COc1ccc(NC(=O)CN2C(=O)C(c3ccc(C)cc3)=NC23CCCCC3)cc1	none
CCCCNC(=O)c1sc2ncn(CC(=O)Nc3cccc(C(F)(F)F)c3)c(=O)c2c1C	mHTT-CaM PPI inh 68.0
O=C(CN1C(=O)c2ccccc2C1=O)Nc1ccccc1C(F)(F)F	none
Cc1cc2c(cc1C)NC(CC(=O)Nc1ccc(N3CCOCC3)cc1)C(=O)N2 (configuration not stated)	mHTT-CaM PPI inh 57!
CCC(=O)N1CCc2c(c(C(=O)NCc3ccc4c(c3)OCO4)nn2C)C1	none
CC1CN(C(=O)Nc2ccc(F)cc2F)CC1c1nc(-c2ccccc2)no1 (configuration not stated)	none
Cc1ccc(Cl)cc1NC(=O)CC(NCc1ccccn1)C(=O)O (configuration not stated)	mHTT-CaM PPI inh 100
O=Cc1cc(Cc2ccccc2)cc(Br)c1O	mHTT-CaM PPI inh 99.6
CN(C)S(=O)(=O)N1CCn2cccc2C1c1ccc(Br)cc1 (configuration not stated)	none
Cc1cccc(C2CC(C(=O)N3CCSCC3)CN(Cc3ccccc3)C2)c1 (configuration not stated)	mHTT-CaM PPI inh 77
Cc1ncnc2c1CCC(=O)N2CCN1CCOCC1	none
c1ccc(-c2nnc3n2C2(CCCC2)Cc2ccccc2-3)cc1	none
COc1ccc(NC(=O)CSc2nc3ccccc3o2)c([N+](=O)[O-])c1	none
O=[N+]([O-])c1cccc(-c2csc(N=Nc3c(O)[nH]c4ccc(Br)cc34)n2)c1	none (no result: mHTT-CaM PPI inh)
COc1cccc(/C=C2\C(=O)NN(c3cccc(C(F)(F)F)c3)C2=O)c1	mHTT-CaM PPI inh 85
CCOc1ccc(-n2c(SC(CC)C(=O)NCCOC)nc3n[nH]c(C)c3c2=N)cc1 (configuration not stated)	none
COc1cccc(C2C=C(c3cccc(Br)c3)Nc3ncnn32)c1 (configuration not stated)	mHTT-CaM PPI inh 59
CCN1c2cc(C)ccc2-n2cccc2C12CCN(C(=O)Cc1cccs1)CC2	mHTT-CaM PPI inh 98
COC(=O)c1cc2c(cc1NC(=O)C1CCN(c3nccc(C)n3)CC1)OCO2	none
CN(CC(=O)NC1CCCCC1)S(=O)(=O)c1ccc2[nH]c3c(c2c1)CCCC3	mHTT-CaM PPI inh 97
CN(C)c1nc2cc(C(=O)NCC3CC3)sc2n1-c1ccccc1	none
Cc1ccc(S(=O)(=O)CCc2nc3ccccc3o2)cc1	none
CCCC(=O)NC(c1ccccc1Cl)c1ccc2cccnc2c1O (configuration not stated)	mHTT-CaM PPI inh 100
CC(C)(Oc1ccc(Cl)cc1)C(=O)Nc1ccncc1	none
O=C1N/C(=C\c2cccc(F)c2)C(=O)N1Cc1ccc(Br)cc1	none
Cc1cc(N2CCCCC2)c(F)cc1[N+](=O)[O-]	none
CN(C/C=C/c1ccccc1[N+](=O)[O-])CCc1ccccn1	none
Cn1cccc1/C=N/Nc1ccc(F)cc1	mHTT-CaM PPI inh active (no result: Pf apPOL inh)
COc1ccccc1OCC(=O)N1CCN(c2ccc(F)cc2)CC1	none
COc1cc(C)c(S(=O)(=O)Nc2ccccn2)cc1C	none
CC(=O)C1=C(C)NC(SCC(=O)c2ccccc2)=C(C#N)C1c1ccc(Cl)cc1 (configuration not stated)	none
NC(=O)Cc1csc(NC(=O)c2csc(Nc3ccc(OC(F)F)cc3)n2)n1	none
COc1cc(-c2noc(C)c2/C=C/c2ccc(N)cc2)cc(OC)c1OC	mHTT-CaM PPI inh 53
COc1ccc2c(c1)C1(NC(=O)c3ccccc3N1)C(=O)N2 (configuration not stated)	none
CC(C)N1CC2=C(OC(N)=C(C#N)C2c2cccs2)/C(=C/c2cccs2)C1 (configuration not stated)	mHTT-CaM PPI inh 66 (no result: Pf apPOL inh)
COc1cc(Nc2nc(-c3cc(C)ccc3C)cs2)c(OC)cc1Cl	mHTT-CaM PPI inh 74
Cn1nc(C(=O)NCc2ccccc2)c2c1CCN(C(=O)c1ccc(C#N)cc1)C2	none
Cc1ccc(C(=O)Nc2ccc3c(c2)CCC(=O)N3C)s1	none
COc1ccc(NC(=O)C2CC(c3ccc(OC)c(OC)c3)=NO2)cc1OC (configuration not stated)	none
CCC(C)NC(=O)CSc1nc2n[nH]c(C)c2c(=N)n1-c1ccc(C)cc1 (configuration not stated)	mHTT-CaM PPI inh 54
Cc1csc(NC(=O)Cc2ccc(Br)cc2)n1	none
CC(NC(=O)C12CC3CC(CC(C3)C1)C2)C(=O)NC1CCCCC1 (configuration not stated)	none
Cc1cc(C)n(-c2cc(C)c3cccc([N+](=O)[O-])c3n2)n1	none
COc1ccc([N+](=O)[O-])cc1NC(=O)C1CCCNC1=O (configuration not stated)	none
COc1ccc2c(c1)c1c3n2CCNC3CCC1 (configuration not stated)	none
CN(C)c1ccc(CNC(=O)c2cc3n(n2)CCCN(Cc2cccc(F)c2)C3=O)cc1	none
O=C1c2cccnc2C(=O)N1c1ccc(-c2ccc([N+](=O)[O-])cc2)cc1	none
Cn1cc(C2=CCN(C(=O)NCc3cccc(F)c3)CC2)c2cccnc21	mHTT-CaM PPI inh 50
Cc1ccc(Nc2nccc(C3CCCN(C(=O)Cc4cccs4)C3)n2)cc1 (configuration not stated)	mHTT-CaM PPI inh 63
O=C1C(=Cc2ccc3ccccc3n2)Oc2cc(O)ccc21	none
COc1ccccc1NC(=O)C1=C(C)Nc2nc3ccccc3n2C1c1cccc([N+](=O)[O-])c1 (configuration not stated)	none
O=C(c1ccccc1)N1CCC(c2nncn2-c2ccccc2)CC1	none
O=C(CC(=O)c1ccc([N+](=O)[O-])cc1)Nc1ccccc1Cl	none
O=C(c1ccccc1Br)N1C(=O)c2ccccc2S1(=O)=O	none
Cc1ccc(-n2nc3c(c2NC(=O)/C=C/c2ccccc2)CSC3)cc1	none
CC1CCN(C(=O)C2c3ccccc3CCN2CC(=O)Nc2cc(F)ccc2Cl)CC1 (configuration not stated)	none
O=C(O)/C=C/c1ccc(-c2cccc(Cl)c2Cl)o1	none
NC(=O)c1ccc(-c2ccc(N3C(c4ccsc4)=Cc4ccc(F)cc4C3CC(=O)c3ccco3)cc2)cc1 (configuration not stated)	mHTT-CaM PPI inh 58
Cc1ccc(Cn2cc(CCC(=O)NCc3ccco3)c3ccccc32)cc1	none
O=S(=O)(NCC(O)c1ccc(C(F)(F)F)cc1)c1ccc2c(c1)CCCC2 (configuration not stated)	mHTT-CaM PPI inh 100
COc1ccccc1C(NC(=O)Cc1ccccc1)c1ccc2cccnc2c1O (configuration not stated)	none
O=C(Cc1ccc([N+](=O)[O-])cc1)N1CCN(c2ncccn2)CC1	none
c1ccc(CN2CCN(Cc3ccccn3)CC2)nc1	none
CN(C)c1ccc(NC(=O)c2cccc(I)c2)cc1	mHTT-CaM PPI inh 80
Cc1cccn2c(=O)c3cc(C(=O)NCc4ccco4)c(=N)n(CCc4ccccc4)c3nc12	mHTT-CaM PPI inh 50.0
COc1cccc(C2=NC(C(C)C)NC(c3cc(Cl)ccc3O)C2)c1 (configuration not stated)	mHTT-CaM PPI inh 52
CCC1CN2C=NC(N3CCN(C(=O)c4ccc(C)c(F)c4)CC3)=CC2=N1 (configuration not stated)	none
Cn1nc(-c2nc(-c3ccccc3F)no2)c2c1CCN(C(=O)c1ccc(F)cc1F)C2	none

Assay outcomes deposited in PubChem BioAssay by University of Kansas High Throughput Screening Laboratory.
